S-ASM inh = blocks human secretory acid sphingomyelinase; placental ASM, HMU-PC fluorogenic substrate, 60 min; P17405; Potency, µM (highest dose often 57.5 µM), actives largely listed as inhibitors; AID 504937; actives 0.006% (n = 340,000)
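Human placenta-derived ASM enzyme was preincubated with compound for 10 minutes at room temperature, then given fluorogenic substrate HMU-PC0 (9 uM final) for 60 minutes at 37 °C; a pH 10 stop preceded fluorescence reading at Ex 386/Em 447 nm.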
IDH1 R132H inh = inhibitors of human mutant IDH1 R132H; actives 0.093% (n = 390,000); O75874; IDH1-R132H enzyme, NADPH consumption, diaphorase/resazurin fluorescence; Potency, µM (series often up to 76.6 µM), most hits filed as inhibitors; also: nearly all actives have a fitted effect of over 65% in size
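IDH1-R132H (0.5 ug/mL dispensed) in pH 7.5 Tris buffer was preincubated 30 min with compound, then given a substrate mix of 0.016 mM NADPH and 2 mM alpha-KG for 80 min at room temperature; remaining NADPH was read by diaphorase/resazurin fluorescence.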
Mito fusion yeast = mitochondrial division inhibition or fusion activation; actives 0.23% (n = 320,000); AID 485298; Potency, µM (highest dose often 46.1 µM), actives largely listed as activators; S. cerevisiae fusion-defective mutant growth rescue, CellTiterGlo 48 h; also: nearly all actives have a fitted effect of over 45% in size
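Compounds are tested for their ability to restore growth of mitochondrial fusion-defective yeast strains at non-permissive 37C in YPEG medium over 48 hours. Viability is quantified by luciferase luminescence.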
ClpP mod = qHTS Assay for Activators of ClpP | purified B. subtilis ClpP, FRET peptide cleavage, 20 min | Potency, µM (titrated, usually from 57.5 µM) | actives 1.9% (n = 340,000) | AID 651965, 2013; active = well fitted falling curve with a large enough effect; inconclusive = small, poorly fitted or top-dose-only effect; inactive = no such curve, though single readings can be large or run the other way; also: the source files actives as falling curves though it sought activators and does not explain the sign; nearly all actives have a fitted effect of over 65% in size
Target sequence (P80244 whole entry, looked up): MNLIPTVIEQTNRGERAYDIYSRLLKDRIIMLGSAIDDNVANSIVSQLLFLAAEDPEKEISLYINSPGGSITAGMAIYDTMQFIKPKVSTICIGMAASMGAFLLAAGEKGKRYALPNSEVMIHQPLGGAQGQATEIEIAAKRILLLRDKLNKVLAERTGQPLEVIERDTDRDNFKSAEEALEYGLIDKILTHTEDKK
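ClpP 10 microg/mL final, pH 8 Tris/KCl buffer with BSA, glycerol, Tween-20; compound pinned in; FRET-FV substrate; RT 20 min; Ex320/Em430; ΔFRET vs ADEP 5.8 microM, DMSO, no enzyme.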
RGS4 inhibitor = human RGS4 inhibition | Potency, µM (titrated, usually from 114 µM), actives largely listed as inhibitors | Transcreener GDP fluorescence polarization, RGS4-accelerated GTP hydrolysis | actives 0.039% (n = 390,000); also: nearly all actives have a fitted effect of over 75% in size
Target sequence (P49798 whole entry, looked up): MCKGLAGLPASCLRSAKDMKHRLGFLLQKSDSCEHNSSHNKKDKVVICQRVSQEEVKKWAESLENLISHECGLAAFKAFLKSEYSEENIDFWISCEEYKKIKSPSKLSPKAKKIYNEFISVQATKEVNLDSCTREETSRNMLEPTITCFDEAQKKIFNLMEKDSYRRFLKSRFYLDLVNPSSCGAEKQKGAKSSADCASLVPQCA
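MLSMR compounds (23 nl, pin-transferred) preincubated 10 min at room temperature with a 500nM (2x) first reagent, then RGS4 at 900nM (2x) plus Transcreener GDP mix added; fluorescence polarization (620/688 nm) read before and after 90 min at 30 °C.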
LDHA block = blocks human lactate dehydrogenase A | activity change, % (values are at about 110 or 230 µM) | actives 0.15% (n = 480,000) | AID 1347041 | purified LDHA, NADH/diaphorase-resazurin fluorescence; stronger effect = lower value | P00338; in the data active = activity change below about -30%; inconclusive = mostly about -25% to -30%
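Enzyme activity of human lactate dehydrogenase 5 (2 nM; 0.06 mM NADH, 0.2 mM pyruvate, 5 min, RT) is measured via a resazurin/diaphorase fluorescence readout of residual NADH.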
Hits are given with their value; i = inactive; ? = inconclusive; nt = no result given; ! = not confirmed by another sample; [ ] = another dose, or the depositor's remark. Shown is part of a subset that was picked to be rich in hits. Unless noted, calls follow the shape of the dose curve; as a rule, active = well fitted curve in the direction sought with a large enough effect; inconclusive = small, poorly fitted or top-dose-only effect, or another doubt; inactive = no such curve, though single readings can be large; an effect the other way counts as inactive or inconclusive.

SMILES	S-ASM inh	IDH1 R132H inh	Mito fusion yeast	ClpP mod	RGS4 inhibitor	LDHA block
CNc1oc(-c2ccc(COc3ccc(C)cc3)o2)nc1C#N	nt	i	nt	?	i	i
N#Cc1nc(-c2ccc(COc3ccc(Cl)cc3)o2)oc1N1CCN(c2ccccc2)CC1	nt	i	nt	i	i	i
O=C(CSc1ccc(-c2nc3ccccc3[nH]2)cn1)N1CCN(C(=O)c2ccco2)CC1	i	i	i	32µM	?	i
COc1ccc(CNC(=O)Nc2cccc3ccccc23)cc1	i	i	i	32µM	i	i
O=C(NNc1cccc(Cl)n1)c1cccnc1Cl	i	i	i	i	i	i
COc1cc(C)ccc1OCc1nnc(SCC(=O)N2CCc3ccccc3C2)n1C	nt	nt	nt	nt	nt	i
COc1ccccc1NC(=O)C(C)OC(=O)CSCC(=O)Nc1ccc(C)cc1C (stereo not given)	i	i	i	i	i	i
Cn1nc(C(=O)OCc2nc(-c3ccc(Br)cc3)no2)c2ccccc21	nt	nt	nt	nt	nt	i
COc1ccc(CCNC(=O)c2ccc(N3C(=O)CCS3(=O)=O)cc2)cc1	nt	nt	nt	nt	nt	i
CC(C(=O)NCc1ccco1)n1cnc2c1c(=O)n(C)c(=O)n2C (stereo not given)	nt	nt	nt	nt	nt	i
Cc1ccc(NS(=O)(=O)c2ccc(OCC(=O)NCc3ccc4c(c3)OCO4)cc2)cc1	nt	nt	nt	nt	nt	i
CCOC(=O)c1ccc2nc(C(F)(F)F)[nH]c(=O)c2c1	i	i	i	4µM	i[11.4 µM]	i
O=C(O)c1ccccc1Nc1cccc(OCc2ccc3ccccc3n2)c1	i	i	15µM!	i	?	i
COc1cc2c(=O)n(Cc3ccccc3)c(=O)n(CC(=O)NCc3ccco3)c2cc1OC	i	i	i	15.8µM	i	i
COCCNC(=O)CN1C(=O)/C(=C/c2ccccc2)Oc2ccc(C(C)(C)C)cc21	i	i	20µM	i	i	i
CN(c1ccccc1C(=O)NC1CCCCC1)S(=O)(=O)c1ccccc1	i	i	i	i	i	i
CCNC(=O)CSc1nc(-c2ccccc2)c(-c2ccccc2)o1	nt	nt	nt	nt	nt	i
Cc1ccc(C(O)CNC(=O)c2cccc(C)c2)cc1 (stereo not given)	nt	nt	nt	nt	nt	i
CC(=O)N1N=C(c2ccccc2)CC1c1ccccc1[N+](=O)[O-] (stereo not given)	i	i	i	i	i	i
O=c1c2c(nc3cc(-c4cccc(Cl)c4)[nH]n13)CCC2	i	i	i	28µM	i	i
Cc1nc(C)c(CCC(=O)Nc2cc(Cl)ccc2F)c(=O)[nH]1	nt	nt	nt	nt	nt	i
O=C(O)c1cn(-c2ccc(N3CCCC3)c(F)c2)c2c(F)c(F)c(F)cc2c1=O	i	i	i	nt	i	i
COc1cccc(NC(=O)CN2CCN(S(=O)(=O)c3ccc(F)cc3)CC2)c1	i	i	i	i	i	i
COc1ccc(NC(=O)CC2C(=O)N(Cc3ccccc3)C(=S)N2CCN2CCOCC2)cc1 (stereo not given)	i	i	i	8.9µM	i	i
CC1(C)CC(=O)c2cc(C(=O)O)c(=O)n(-c3ccccc3)c2C1	i	i	i	i	i	i
SMILES	S-ASM inh	IDH1 R132H inh	Mito fusion yeast	ClpP mod	RGS4 inhibitor	LDHA block
CCCCN(C(=O)C(C)Oc1ccc(Br)cc1)c1c(N)n(Cc2ccccc2)c(=O)[nH]c1=O (stereo not given)	nt	i	i	28.2µM	i	i
Cc1cc(C)c2c(=O)cc(C(=O)Nc3nnc(CC(C)C)s3)oc2c1	nt	nt	nt	nt	nt	i
N#C/C(=C\c1c(N2CCC(C(N)=O)CC2)nc2ccccn2c1=O)C(=O)NCc1ccco1	i	i	i	25µM	i	i
O=c1oc2ccccc2cc1-c1nnc(Nc2ccccc2)s1	nt	nt	nt	nt	nt	i
CCOC(=O)C1CCN(Cc2c(O)ccc3ccccc23)CC1	i	i	i	28µM	i	i
CC(=O)N(CC(=O)O)c1ccccc1	i	i	i	18µM	i	i
O=C(COc1ccc(Br)cc1)Nc1ccc(C(=O)Nc2ccccc2C(=O)O)cc1	i	i	i	i	i	-32
COc1ccc(/C=C(/C#N)c2nc3ccccc3[nH]2)c2ccccc12	nt	nt	nt	nt	nt	i
COC(=O)c1ccc(-c2nc(CN3CCC(C(=O)N4CCOCC4)CC3)c(C)o2)cc1	i	i	i	7.94µM	i	i
CCOC(=O)COc1ccc2c(c1)C(=O)CC(C)(C)O2	i	i	i	28µM	i	i
COC1=C(OC)C(=O)c2ccccc2C1=O	nt	nt	25.9µM	i	?	i
CCn1c(SCC(=O)Nc2ccc(NC(=O)c3ccco3)c(OC)c2)nc2ccccc2c1=O	i	i	?	28µM	i	i
CC(OC(=O)c1cc2c(ccc3ccccc32)oc1=O)c1nc2ccccc2s1 (stereo not given)	i	i	i	2.82µM	i	i
CCCNC(=S)N1CCN(C)CC1	i	i	i	7.08µM	i	i
CC(C)(C)C(=O)N1CCN(c2ccc(F)cc2)CC1	nt	nt	nt	nt	nt	i
Cc1[nH]c(=S)[nH]c(=O)c1Cc1c(O)ccc2ccccc12	i	i	nt	?	i	i
CCOC(=O)C(C)Oc1ccc2c(C)c(CCC(C)C)c(=O)oc2c1 (stereo not given)	nt	nt	nt	nt	nt	i
CCOC(=O)c1ccc2nc(C)c3c(c2c1)OC(C)C3 (stereo not given)	i	i	i	32µM	i	i
CCCNC(=O)N1CCN(c2nc(C(C)C)c3c(c2C#N)CC(C)(C)OC3)CC1	i	i	i	i	i	i
O=C(Nc1ccc(Cl)cc1)c1cc2c(-c3ccccc3)nn(-c3ccccc3)c2s1	nt	i	nt	?	i	i
CCCCNC(=O)c1ccc2c(c1)NC(=O)C(CS(=O)(=O)Cc1cccc(C)c1)N2 (stereo not given)	nt	i	nt	31.6µM	i	i
Cc1ccc(C(CC(=O)O)NC(=O)C2CCC2)cc1 (stereo not given)	nt	nt	nt	nt	nt	i
CC(=O)N1CCC2(CC1)CC(=O)c1cc(OCC(=O)NCc3ccco3)ccc1O2	i	i	i	11µM	i	i
O=C(NCCc1ccc(Cl)cc1)c1ccccn1	nt	nt	nt	nt	nt	i
COc1ccc2nc(C)c3c(c2c1)OC(C)C3 (stereo not given)	i	i	i	?	i	i
SMILES	S-ASM inh	IDH1 R132H inh	Mito fusion yeast	ClpP mod	RGS4 inhibitor	LDHA block
O=C(c1cc(N2C(=O)C3C4CCC(C4)C3C2=O)ccc1Cl)N1CCN(c2ccc(F)cc2)CC1 (stereo not given)	i	i	5.6µM	i	i	i
COc1cc(C2c3c(-c4cc(C)ccc4O)n[nH]c3C(=O)N2Cc2cccnc2)cc(OC)c1OC (stereo not given)	nt	i	nt	i	i	i
Cc1cccc(C)c1NC(=O)c1oc2ccc3c(c2c1C)C(=O)CC(C)(C)O3	nt	i	nt	i	i	i
c1ccc2[nH]c(CSc3ccc4c(c3)OCCO4)nc2c1	nt	nt	nt	nt	nt	i
COc1ccc(C(NC(=O)c2oc3ccc(F)cc3c2C)c2nccn2C)cc1 (stereo not given)	nt	nt	nt	nt	nt	i
Cc1ccc(/C=C/c2nnc(-c3ccccc3)o2)cc1	i	i	i	31.6µM	i	i
CCC(=O)NC(c1cccc([N+](=O)[O-])c1)c1c(OC(C)=O)ccc2ccccc12 (stereo not given)	i	i	i	28µM	i	i
COC(=O)c1ccccc1OC(=O)c1cc2ccccc2oc1=O	i	i	i	nt	i	i

Compound activity (PubChem BioAssay)
